Screening data deposited in PubChem by National Center for Advancing Translational Sciences (NCATS).
An excerpt weighted towards active compounds, which were near 4.6% of everything screened.
D1 antagonist: Antagonist of Human D 1 Dopamine Receptor: qHTS; D(1A) dopamine receptor (Homo sapiens), P21728; HEK293 TREx D1 cells, calcium flux, dopamine EC80; active compounds read low; activity change, negative = inhibition, % at 10 µM; actives 3.2% (n = 360,000); in the data active means activity change below about -30%; further: on the % scale 0 is the no-effect control and ±100 the full control effect
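After overnight tetracycline induction at 30 C, force-coupled D1 HEK293 cells took up a no-wash calcium dye at room temperature. Compounds were added and monitored 180 s, and the response to EC80 dopamine was then recorded.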
D1 agonist: Allosteric Agonists of the Human D1 Dopamine Receptor: qHTS; D(1A) dopamine receptor (Homo sapiens), P21728; activation, % at 2 µM; actives 1% (n = 360,000); HEK293 T-REx D1 cells, calcium flux, agonist mode; AID 504660, 2011; further: 0% is about no effect
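Agonism was scored from calcium flux recorded over 180 s (1 read/s) after pintool compound addition, following a 10-cycle baseline. Cells were inducible force-coupled HEK293 TREx D1, plated overnight at 30 C and loaded with no-wash calcium dye.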
TRHR PAM: qHTS for Small Molecule Agonists and Allosteric Enhancers of Human TRH Receptor: Primary Screen for Enhancers; AID 493056, 2011; actives 0.66% (n = 360,000); Thyrotropin-releasing hormone receptor (Homo sapiens), P34981; TRHR cells, fluo-8 calcium fluorescence, EC20 TRH enhancement; enhancement, % at 2 µM; in the data active means enhancement above about 30%; further: 0% is about no effect
Target sequence (P34981 whole entry, looked up): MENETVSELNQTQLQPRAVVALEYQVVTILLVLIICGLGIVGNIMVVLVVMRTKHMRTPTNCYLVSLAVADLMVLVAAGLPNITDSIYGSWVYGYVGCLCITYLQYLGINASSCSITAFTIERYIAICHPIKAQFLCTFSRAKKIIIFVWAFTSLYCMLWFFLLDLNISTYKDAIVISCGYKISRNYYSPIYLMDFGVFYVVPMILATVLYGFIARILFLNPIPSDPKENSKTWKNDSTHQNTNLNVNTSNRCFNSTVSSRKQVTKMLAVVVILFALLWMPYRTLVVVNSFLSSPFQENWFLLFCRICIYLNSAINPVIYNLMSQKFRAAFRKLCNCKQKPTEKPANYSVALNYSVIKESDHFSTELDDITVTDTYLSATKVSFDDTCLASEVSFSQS
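TRHR-expressing cells loaded with fluo-8 calcium dye were read kinetically (ex 480/em 530) during compound addition, then stimulated with an EC20 of TRH (10 nM final). Enhancement of the Gq-mediated intracellular calcium response was scored.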
D1 PAM: Potentiators of Human D1 Dopamine Receptor: qHTS. D(1A) dopamine receptor (Homo sapiens), P21728. HEK293 TREx D1 cells, calcium flux, dopamine EC20 potentiation. potentiation, % at 10 µM. actives 0.036% (n = 360,000); in the data active means potentiation above about 30%; further: 0% is about no effect
TRHR agonist: qHTS for Small Molecule Agonists and Allosteric Enhancers of Human TRH Receptor: Primary Screen for Agonists. TRHR cells, calcium flux fluo-8, FDSS agonist mode. actives 0.18% (n = 360,000). Thyrotropin-releasing hormone receptor (Homo sapiens), P34981. activation, % at 2 µM. AID 493084, 2011; further: 0% is about no effect
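TRHR-expressing cells, plated overnight in medium with 10% serum, were loaded with fluo-8 calcium dye at room temperature. After a 10 s baseline, library compound was pin-added and calcium release was recorded kinetically (ex 480/em 530) as agonist response.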
An asterisk follows results filed as active; nt = no result shown. Unless noted, no stated cut-off is given here; in the data, active means activation above about 30%; inactive means the rest.

SMILES	D1 antagonist	D1 agonist	TRHR PAM	D1 PAM	TRHR agonist
CSc1cc2c(s1)c1cnn(Cc3ccccc3F)c(=O)c1n2C	7.0	4.1	-7.9	38.2*	-0.9
COC(=O)C1CCN(c2nc3ccccc3nc2C(C#N)C(=O)NCCc2ccccc2)CC1 (stereo not given)	-35.3*	2.4	3.9	-1.1	0.9
Cc1ccc(-n2c(SCc3ccccc3C)nc3[nH]ncc3c2=O)cc1C	-78.2*	0.7	-24.5	-7.8	0.0
O=C(CCCN1CCC(O)(c2cccc(C(F)(F)F)c2)CC1)c1ccc(F)cc1	-0.3	61.3*	1.0	2.4	-1.8
CSc1ccc(S(=O)(=O)NCC(=O)OCC(=O)N2CCCCC2C)cc1[N+](=O)[O-] (stereo not given)	-7.3	1.3	-2.1	1.5	0.3
COc1ccc(NC(=O)CSC2=Nc3ccccc3N=C(c3ccc(F)cc3)C2)cc1OC	-12.0	0.6	1.8	-1.2	0.1
CCCCCc1cc(=O)oc2c(C(CCN(CC)CC)c3ccc(OC)cc3)c(OC)cc(OC)c12 (stereo not given)	-39.4*	40.5*	3.8	-12.8	1.7
O=C(O)c1ccc(Cl)c(NCc2cccs2)c1	4.8	0.3	31.9*	-2.4	0.1
Cn1c2c(c(=O)n(C)c1=O)C(c1ccccc1[N+](=O)[O-])CC(=O)N2 (stereo not given)	-5.3	-0.4	12.5	-2.3	0.4
CC1OC2(C)OC(=N)C1(C#N)C(C#N)(C#N)C2c1ccccc1 (stereo not given)	-35.4*	4.1	-11.6	4.5	2.2
CCCCCC(=O)Nc1c2c(nc3ccccc13)CCC2	2.8	1.7	31.7*	-1.1	0.3
c1ccc(SCCOCCN2CCc3ccccc3C2)cc1	-47.8*	3.4	6.4	-9.3	-0.3
COc1cccc(CNC(=O)CN2CCC(c3nc4ccc(C)cc4[nH]3)CC2)c1	-37.7*	0.2	1.2	-2.5	-0.9
NC(=O)c1nn(Cc2ccccc2)c(=O)c2ccccc12	16.6	-1.4	1.9	2.6	-0.4
C/C(=N\NC(=O)c1ccncc1)c1cc2ccccc2oc1=O	-34.2*	4.2	-0.9	2.5	0.3
COc1ccc(NC(=O)C2CCCN(S(=O)(=O)c3ccccc3)C2)c(OC)c1 (stereo not given)	9.4	1.9	32.7*	-8.0	-1.1
CCN(CC(=O)Nc1c(F)cccc1F)C(=O)c1ccc(COc2ccccc2)cc1	4.7	0.8	-4.3	0.8	-0.6
COc1cccc(CN2CCN(Cc3cc4ccccc4[nH]3)CC2CCO)c1 (stereo not given)	-48.9*	72.1*	-17.1	-1.2	15.4
Cc1nnc(SCc2cc(=O)[nH]c(Nc3nc(C)c4cc(C)c(C)cc4n3)n2)s1	-73.0*	0.0	0.6	-1.8	-0.8
O=[N+]([O-])c1ccc(NC(=S)NCCc2ccc(Cl)cc2)cc1	-22.8	14.8	-10.8	-12.3	1.5
CCOc1ccc(N(CC)C(=O)c2cc3c(s2)-c2ccccc2OC3)cc1	17.9	5.1	6.4	8.8	0.2
COc1ccccc1Nc1nn2c(=O)c3ccc(C(=O)NC(C)c4ccccc4)cc3nc2s1 (stereo not given)	1.2	0.9	6.6	-0.6	0.4
Cc1cccc(Nc2c3c(nc4ncnn24)CCC3)c1	-30.0*	1.3	3.9	-2.4	-2.5
COCCOc1ccc(C(F)(F)F)cc1NC(=O)COC(=O)c1cc[n+]([O-])cc1	-17.3	6.0	12.6	-4.0	0.2
COc1ccc(NC(=O)CN2C(=O)C(C)(C)c3ccccc32)cc1Cl	-50.2*	4.0	-0.5	-0.6	0.2
SMILES	D1 antagonist	D1 agonist	TRHR PAM	D1 PAM	TRHR agonist
COc1ccc(C2c3c(oc4ccc(Cl)cc4c3=O)C(=O)N2CCCN(C)C)cc1OC (stereo not given)	nt	3.3	-2.0	-2.2	0.8
O=C(Nc1ccc2snnc2c1)N1CCSCC1	-2.4	13.5	-0.9	-4.8	0.9
COc1ccc(C(=O)C2CCN(C(=O)c3ccc(C)cc3)CC2)cc1	-20.7	4.3	-4.9	-0.6	-0.9
COc1ccccc1N(CC(=O)NCCSCc1ccccc1)S(C)(=O)=O	-15.5	1.3	-0.1	-3.4	-1.0
Nc1ccc2c(c1)OC1(CCCC1)O2	-36.6*	1.3	4.2	-3.3	-0.1
CCn1c(=O)c([N+](=O)[O-])c(NCCc2ccccc2)c2ccccc21	-51.6*	4.9	10.9	-2.2	-0.2
COc1cccc2cc(-c3nc(-c4ccccc4F)no3)c(=O)oc12	5.9	2.5	-1.8	-2.9	-0.5
O=C(N/N=C\C=C\c1ccc2c(c1)OCO2)c1cccnc1	-38.6*	2.4	-2.1	-6.9	0.4
CC(C)c1ccc(NC(=O)CSC2=Nc3ccccc3C3=NC(CCC(=O)NCc4cccs4)C(=O)N23)cc1 (stereo not given)	6.8	6.5	-2.7	-2.2	-0.1
C=Cc1nc(Nc2cc(F)cc(F)c2)nc(NC2CCCC2)n1	-10.4	0.3	3.9	-9.7	1.1
COc1cccc(N2CCN(C(=O)C3CCCN(S(=O)(=O)c4ccc(Br)s4)C3)CC2)c1 (stereo not given)	-14.6	0.4	-6.2	-0.9	-0.8
COc1ccc(C(=O)OCc2cc(=O)n3nc(-c4cccs4)sc3n2)cc1	-0.4	3.3	-0.6	-0.3	0.0
O=C1CCc2cc(S(=O)(=O)N3CCC(C(=O)Nc4nccs4)CC3)ccc2N1	17.4	3.5	-3.6	-0.3	0.3
O=C(Nc1cccc(Cl)c1)C1CCN(S(=O)(=O)Cc2ccccc2)CC1	-30.0	0.2	5.0	-1.3	0.4
CC(=O)Nc1cccc(-c2nnc(SCC(=O)c3cc([N+](=O)[O-])ccc3Cl)o2)c1	-1.9	-1.3	-9.6	-3.4	-0.2
CC1(C)Cc2cccc(OCC(=O)OCC(=O)Nc3ccc(C(N)=O)cc3)c2O1	-38.7*	-1.6	-0.4	-7.2	-0.6
O=C1C(Cl)=C(N2CCCC2)C(=O)N1c1ccc(F)cc1	-32.6*	8.9	0.5	-5.3	-0.1
Cc1ccc(NS(=O)(=O)c2cc(C(=O)N3CCN(C)CC3)ccc2C)cc1	-34.3*	-1.0	-0.1	-3.8	0.4
O=C(CCN1C(=O)CSc2ccccc21)Nc1cccc(C(F)(F)F)c1	-14.6	-1.1	0.7	-1.4	-0.4
NC(=O)c1ccc(C(=O)N/N=C/c2cccc(Oc3ccccc3)c2)cc1	21.9	3.8	35.7*	2.6	1.0
